# According to PubChem BioAssay AID1259389 (Center for Chemical Genomics, University of Michigan, 2018):
# Screen size: about 100,000 compounds; about 620 (0.62%) were called active. How the source made its calls: active means z-score of 3 or more in at least 2 runs; inactive means the rest. For the sample, actives were picked, then their nearest neighbours and some compounds at random.
# Test: TAR RNA-Tat peptide displacers, HIV-1, primary screen, biochemical, FRET, FAM/TAMRA-labeled Tat (AID 1259389)
# Conditions: HIV-1 TAR RNA, Tat peptide displacement FRET; hits give high values
row,SMILES,z-score
1,COC(=O)c1ccc(C2C(C(=O)OC3CCCC3)=C(C)NC3=C2C(=O)CCC3)cc1 (stereo not given),2.05 (inactive)
2,CC(=O)N1N=C(c2cc(C3CC3)nc3ccccc23)OC1c1ccc([N+](=O)[O-])s1 (stereo not given),2.1 (inactive)
3,O=C(NCc1ccc2c(c1)OCO2)c1sc2ncccc2c1-n1cccc1,0.34 (inactive)
4,CN(C)CCCNc1oc(-c2ccc(S(=O)(=O)N3CCc4ccccc4C3)cc2)nc1C#N,11.4 (active)
5,COc1ccc(N2C(=O)C3CCCN3C2c2cccc(OC)c2)cc1 (stereo not given),-0.15 (inactive)
6,Cc1nc(S(=O)(=O)Nc2ccc(C(C)C)cc2)cn1C,1.64 (inactive)
7,CCN(CC)C(=O)Cn1c(-n2nc(C)cc2C)nc2c(c1=O)CCCC2,1.12 (inactive)
8,COc1ccc(N2CSC3=C(C#N)C(c4cccc(Br)c4)CC(=O)N3C2)cc1 (stereo not given),-0.77 (inactive)
9,O=C(CSc1ccc(-c2ccccn2)nn1)Nc1ccccc1,2.09 (inactive)
10,COc1ccc(C2CC(=O)C3=C(C2)Nc2ccccc2NC3c2cccc(Cl)c2)cc1 (stereo not given),-1.58 (inactive)
11,CCOc1ccc2nc(Nc3ncc4c(n3)CC(c3ccco3)CC4=O)nc(C)c2c1 (stereo not given),13.8 (active)
12,Cc1nnc(NC(=O)CN2C(=O)c3cccnc3Sc3ccccc32)s1,1.32 (inactive)
13,c1ccc(-c2nnc3sc(-c4ccc5c(c4)OCCO5)nn23)cc1,-0.37 (inactive)
14,C#CCSc1nc2c(c(=O)[nH]1)C(c1ccc(O)c(O)c1)CC(=O)N2 (stereo not given),26.9 (active)
15,COc1cccc(Nc2nc(-c3cc(OC)ccc3OC)no2)c1,1.24 (inactive)
16,CCSc1ncc(CO)n1Cc1ccc(F)cc1,0.78 (inactive)
17,Cc1cc2nc(COC(=O)c3ccccc3Cl)cc(=O)n2o1,0.42 (inactive)
18,CCN1CCN(c2ncnc3sc(C(=O)N4CCC(N5CCCCC5)CC4)c(C)c23)CC1,1.72 (inactive)
19,COC(=O)c1ccc2c(=O)n3nc(Nc4ccc(F)c(F)c4)sc3nc2c1,-0.18 (inactive)
20,Cc1cccc(NC(=O)c2cc3c(s2)-c2ccccc2S(=O)(=O)C3)n1,1.46 (inactive)

row,SMILES,z-score
1,CC(C)OCCCNc1c(-c2ccc(C(C)C)cc2)c(=O)c1=O,10.9 (active)
2,CCNc1nc(Nc2ccc(Cl)cc2C)c2cnn(C)c2n1,0.26 (inactive)
3,CCc1ccc(N2CCn3c2nc2c3c(=O)n(CC(=O)O)c(=O)n2C)cc1,3.43 (inactive)
4,CSc1cccc(N2CC(c3nc4ccccc4n3CCN3CCOCC3)CC2=O)c1 (stereo not given),1.11 (inactive)
5,COc1ccc(-c2cc(=O)c3c(O)cc(O[C@@H]4O[C@H](CO[C@@H]5O[C@@H](C)[C@H](O)[C@@H](O)[C@H]5O)[C@@H](O)[C@H](O)[C@H]4O)cc3o2)cc1O,4.29 (inactive)
6,O=C(NC1CCCC1)c1ccc2c(=O)[nH]c3c(C(=O)NCC4CCCO4)sc(=S)n3c2c1 (stereo not given),9.34 (inactive)
7,O=C(Cn1c(=O)sc2ccccc21)NCCC1=CCCCC1,0.76 (inactive)
8,C=C(C)Cn1c(CN2CCOCC2)nc2ccccc21,0.03 (inactive)
9,COCCNc1c(-c2ccc(Cl)cc2)c(=O)c1=O,0.52 (inactive)
10,CN1C(=O)C[C@H](C(=O)O)C1c1cccnc1 (stereo not given in full),1.8 (inactive)
11,CCOCc1nc(N2CCOCC2)sc1C(=O)NCc1ccco1,1.59 (inactive)
12,CCCS(=O)(=O)Nc1cccc(-c2ccc(S(=O)(=O)CC)nn2)c1,-0.4 (inactive)
13,O=C(O)C1Nc2ccc(Cl)cc2C2C=CCC12 (stereo not given),42 (active)
14,Cc1cc(=O)oc2c1c(C)nn2-c1cccc(Br)c1,2.1 (inactive)
15,CC(C)NC(=O)c1sc(=S)n2c1[nH]c(=O)c1ccc(C(=O)NCCN(C)C)cc12,7.52 (active)
16,CCCNS(=O)(=O)c1ccc2c(c1)CC(C)N2C(=O)C1CC1 (stereo not given),0.52 (inactive)
17,CSc1cccc(NC(=O)CSc2nnc(C)n3c2cc2oc(C)cc23)c1,0.7 (inactive)
18,O=C(Nc1nccs1)c1cc(-c2ccc(Cl)cc2)on1,15.3 (inactive)
19,Cc1cc2c(cc3c(=O)n(CC(=O)NC4CCCC(C)C4C)ncn32)s1 (stereo not given),-0.21 (inactive)
20,COc1cccc(OCc2cc(=O)n3nc(C)sc3n2)c1,-0.36 (inactive)

row,SMILES,z-score
1,CC(CNc1c(-c2ccc(Cl)cc2)c(=O)c1=O)c1ccccc1 (stereo not given),-0.61 (inactive)
2,C=CCc1ccccc1OCc1cc(=O)n2nc(-c3ccc(OC)cc3)sc2n1,-1.28 (inactive)
3,COc1cccc(C2Nc3cccc4cccc(c34)N2)c1,21.3 (active)
4,COc1ccccc1C1Nc2ccc(C(=O)O)cc2C2C3CCC(C3)C12 (stereo not given),8.02 (inactive)
5,Cc1ccc(C)c(N2CCN(c3ncnc4sc(C(=O)O)c(C)c34)CC2)c1,4.41 (active)
6,C=C(C)COc1ccc2oc(C)c(C(=O)OCC)c2c1,0.55 (inactive)
7,O=C(NCc1cccnc1)c1ccc(CN2CC(=O)N3CCCC3C2=O)cc1 (stereo not given),1.95 (inactive)
8,Cn1c(=O)oc2cc(S(=O)(=O)CCC(=O)Nc3cccc(F)c3)ccc21,0.47 (inactive)
9,Cn1c(=O)oc2cc(S(=O)(=O)N3CCC(C(=O)NCCC4=CCCCC4)CC3)ccc21,-0.51 (inactive)
10,COc1ccc(-c2nnc(-c3ccccc3)o2)cc1S(=O)(=O)N1CCc2ccccc2C1,0.08 (inactive)
11,Cc1ccc(-c2ncnc3c(C#N)c4ccccn4c23)cc1,2.39 (inactive)
12,Cc1cc(=O)oc2c1c(C)nn2-c1ccc(Cl)cc1,6 (active)
13,Cc1cccc(NS(=O)(=O)c2ccc(-c3ccc(=O)[nH]n3)o2)c1C,0.96 (inactive)
14,Cc1nc2nc(N3C(=O)CCC3=O)[nH]n2c(=O)c1C,0.34 (inactive)
15,CCOC(=O)c1noc2nc(C)nc(Nc3ccccc3)c12,0.17 (inactive)
16,Cc1ccc(Nc2nc(NCc3ccco3)nc3c2cnn3C)c(C)c1,3.66 (active)
17,Cc1ccsc1CCNC(=O)CCS(=O)(=O)c1ccc2c(c1)CC(C)N2C(=O)C1CC1 (stereo not given),-0.02 (inactive)
18,Cc1cc(NS(=O)(=O)c2ccc(-n3cccn3)cc2)ccc1Br,0.31 (inactive)
19,Cc1c2c(c(O)c3c(O)cccc13)C(=O)OC2[C@@H]1C(N(C)C)C(O)=C(C(N)=O)C(=O)[C@H]1O (stereo not given in full),31 (active)
20,CN1CCN(C(=O)Cn2ncn3cccc3c2=O)CC1,1.42 (inactive)
